# A1 inh: inhibitors of the anti-apoptotic protein A1, read as caspase activation. MEF A1-2A-BIM cells, Caspase-Glo 3/7 luminescence, 3 h; percent of clofoctol response, vehicle zero. caspase activation, % (no concentration beside the values). 330,000 compounds, 0.066% hits. AID 2462;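 active means over half of replicate activation scores above 10%, or exactly half above 10 with the replicate mean above 10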
# APOBEC3G inh: blocks human APOBEC3G single-stranded DNA deamination. inhibition, % at 20 µM. 330,000 compounds, 0.28% hits. Q9HC16. recombinant A3G, ssDNA deamination FAM/TAMRA fluorescence. AID 493012;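 active means inhibition of at least 40% at 20 µM, with no more than 30% in the related APOBEC3A deaminase screen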;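 further: plate controls were DMSO wells with A3G for no effect and wells lacking A3G enzyme for full effect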
# Target sequence (Q9HC16 whole entry, looked up): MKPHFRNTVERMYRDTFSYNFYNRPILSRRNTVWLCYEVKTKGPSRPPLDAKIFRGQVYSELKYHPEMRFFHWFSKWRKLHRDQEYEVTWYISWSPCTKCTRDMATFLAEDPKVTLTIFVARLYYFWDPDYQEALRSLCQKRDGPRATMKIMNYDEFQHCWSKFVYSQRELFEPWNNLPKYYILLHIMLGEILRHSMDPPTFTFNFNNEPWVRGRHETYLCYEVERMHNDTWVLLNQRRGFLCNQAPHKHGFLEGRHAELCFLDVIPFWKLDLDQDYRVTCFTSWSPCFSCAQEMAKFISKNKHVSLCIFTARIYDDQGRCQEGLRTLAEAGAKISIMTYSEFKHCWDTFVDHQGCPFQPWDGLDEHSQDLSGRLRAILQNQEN
# APOBEC3A inh: inhibitors of human APOBEC3A DNA deaminase | P31941 | recombinant A3A, FAM/TAMRA ssDNA deamination fluorescence | inhibition, % at 20 µM | 330,000 compounds, 0.41% hits | AID 493011;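 active means at least 40% inhibition at 20 µM here, with at most 30% in a related deaminase screen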;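 further: plate controls were A3A with DMSO for no effect and wells lacking A3A enzyme for full effect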
# Target sequence (P31941 whole entry, looked up): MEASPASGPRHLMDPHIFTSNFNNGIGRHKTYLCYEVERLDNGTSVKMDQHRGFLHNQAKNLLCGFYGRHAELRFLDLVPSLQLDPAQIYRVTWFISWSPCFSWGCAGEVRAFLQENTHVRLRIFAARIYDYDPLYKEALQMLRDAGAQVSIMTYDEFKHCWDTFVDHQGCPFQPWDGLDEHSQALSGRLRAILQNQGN
# MIN6 prolif-1: induces beta-cell replication in MIN6 cells; MIN6 cells proliferation, ATPlite luminescence, 48 h; cells starved in 0.2% serum; 100% = growth in 10% serum; proliferation, % at 10 µM; 330,000 compounds, 0.29% hits; AID 2380;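 active means compounds whose signal lies at least 3.5 SD above the mean of all wells on their plate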;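 further: 0% = DMSO-treated cells in low-serum medium and 100% = 10% serum control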
# MIN6 prolif-2: confirmation of inducers of beta-cell replication in MIN6 cells. shares compounds with MIN6 prolif-1. MIN6 beta-cell proliferation, ATPlite luminescence, 48 h; cells kept in 0.2% serum; scaled between 0.2% and 10% serum. proliferation increase, % at 50 µM. 920 tested, under 10 active. AID 463095;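 active means proliferation increase above 40% at any of the four tested concentrations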
# A3A conf: confirmation of human APOBEC3A DNA deaminase inhibitors. shares compounds with APOBEC3A inh. recombinant A3A, ssDNA deaminase UDG fluorescence assay. inhibition, % at 20 µM. 1,400 compounds, 63% hits. AID 493151;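 active means inhibition reaching a set limit, 80% of the first screen's cutoff, at 20 µM in any replicate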;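 further: plate controls were DMSO wells with A3A for no effect and wells lacking A3A enzyme for full effect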
# UDG A3A counter: counter-screen for APOBEC3A inhibitors: UDG. 1,000 tested, under 10 active. AID 504714. UDG counterscreen, FAM/TAMRA uracil oligo fluorescence. inhibition, % at 20 µM. shares compounds with APOBEC3A inh; call rule not given here
# The depositor's hits bear a star; ? = inconclusive; . = no result shown. Only some compounds are listed: those with a hit (about 1.1% of all), similar ones and a draw of the others.
SMILES,A1 inh,APOBEC3G inh,APOBEC3A inh,MIN6 prolif-1,MIN6 prolif-2,others
COc1cc(C(=O)N=c2sccn2C)c([N+](=O)[O-])cc1OC,2.4,9.8,53.4*,0.4,.,A3A conf=5.8
O=C(NCc1ccc2c(c1)OCO2)c1ccc2snnc2c1,?,-4.4,3.5,8.2*,-0.1,
COc1ccc(CCN(Cc2ccccn2)C(=S)Nc2cccc(C)c2)cc1OC,0.2,-15.5,-0.5,8.7*,-6.2,
Cc1nc(N)c(C#N)c(-c2ccc3c(c2)OCO3)c1C,0.7,-3.8,0.6,5.3*,1.5,
S=c1[nH]nc(-c2cccc(Br)c2)o1,?,-0.5,-5.3,-2.6,.,
CC(=O)Nc1ccc(NC(=O)C2CCN(C(=O)NC3CCCCC3)CC2)cc1,-0.2,-7.9,-3.3,-2.2,.,
COc1ccc(-c2cc(C(=O)N(C)CC(=O)Nc3cccc(F)c3)c3ccccc3n2)cc1,-0.1,-11.9,5.1,-6.2,.,
COc1ccc(NC(=S)N(CCc2ccc(OC)c(OC)c2)Cc2ccccn2)cc1,0.0,-3.1,2.1,-0.4,.,
COc1cccc(NC(=O)CN(C)C(=O)CCNS(=O)(=O)c2ccc(C)cc2)c1,0.5,-7.4,-2.7,0.1,.,
CCc1nnc(NC(=O)OCc2ccccc2)s1,-0.2,-0.5,-1.3,6.0*,-2.3,
CCc1n(CC(O)COCc2ccccc2)c2ccccc2[n+]1C (stereo not drawn),0.1,15.6,58.5*,0.2,.,A3A conf=78.5*;UDG A3A counter=-2.0
CCN(C(=O)c1cc2c(=O)n3ccccc3nc2s1)C1CCCCC1,0.0,-3.9,-4.1,6.9*,-3.6,
COc1ccc(S(=O)(=O)N2CCNCC2)cc1,1.1,-4.8,-4.5,-0.4,.,
O=C(O)C1CCCCC1C(=O)NCCCc1ccccc1 (stereo not drawn),1.2,-4.9,-0.3,9.0*,-3.2,
O=C1CSC(c2ccc(Cl)cc2)N1Nc1nc(N2CCOCC2)nc(N2CCOCC2)n1 (stereo not drawn),0.5,1.4,4.2,9.7*,-4.5,
COc1ccc(NS(=O)(=O)c2cc(C(=O)N3CCN(C/C=C/c4ccccc4)CC3)ccc2C)cc1,-0.1,-6.7,-1.4,-3.4,.,
CCn1c(SCC(=O)N=Nc2c(O)[nH]c3ccccc23)nc2ccccc21,0.3,-7.0,3.5,0.0*,-6.2,
COc1ccc(OC)c(NS(=O)(=O)c2cccs2)c1,0.3,-4.5,61.6*,5.4,.,A3A conf=-1.3;UDG A3A counter=2.8
CCOC(=O)C1=C(C)NC(C)=C(C(=O)OCC)C1C(=O)OCC(=O)NC1(C#N)CCCCC1,-0.5,-1.8,-6.2,-0.3,.,
CC(C)c1ccc(N(CC(=O)NC(C)(C)C)C(=O)CCC(=O)Nc2nccs2)cc1,0.2,-4.8,-3.2,-0.9,.,
COc1ccc(-c2noc(COc3ccc4c(c3)OCO4)n2)cc1OC,0.6,-4.6,-5.6,10.9*,0.7,
O=C(NCc1ccc2c(c1)OCO2)c1ccccc1Cl,0.1,-0.5,8.0,-1.2,.,
Brc1cccc(-c2nnc(SCc3ccon3)n2-c2ccccc2)c1,-1.4,-5.8,-2.9,11.8*,-6.2,
CC(C)(O)C#Cc1ccc(C(=O)N2CCC(C(N)=O)(N3CCCCC3)CC2)o1,.,-1.9,2.6,0.3,.,
CC(C)CC1Nc2ccc(C(=O)NCCCN3CCCCC3C)cc2NC1=O (stereo not drawn),0.4,-4.4,-6.5,1.3,.,
SMILES,A1 inh,APOBEC3G inh,APOBEC3A inh,MIN6 prolif-1,MIN6 prolif-2,others
C[C@@]12C(=O)N(CCO)CC(=O)N1[C@H](/C=C/c1ccccc1)[C@@H]1C(=O)N(c3ccccc3)C(=O)[C@@H]12,-0.4,-11.4,-1.1,2.4,.,
CN(Cc1cccs1)C(=O)COc1cccc2c1OC(C)(C)C2,-0.9,-6.7,-6.3,9.9*,-1.0,
CN(C)S(=O)(=O)c1cccc(NC(=O)COc2ccccc2C(=O)NCc2ccccc2)c1,.,-1.4,5.8,13.0*,-5.6,
CC(=O)N1c2ccccc2[C@@H](C)[C@@H]1C,0.8,1.5,2.2,-5.0,.,
N/C(=N/S(=O)(=O)c1ccccc1)c1cccc([N+](=O)[O-])c1,0.7,-6.8,45.0*,-1.5,.,A3A conf=-0.3;UDG A3A counter=0.4
CN(C)c1nc(-c2cn(CCC#N)c3ccccc23)cs1,0.4,-15.5,-3.8,-2.7,.,
CCOc1cc(N2CCOCC2)c(OCC)cc1NC(=O)c1c(-c2ccccc2)noc1C,0.3,-0.4,-0.5,-5.0,.,
CCOc1ncccc1C(=O)Nc1ccccc1N1CCOCC1,?,18.9,2.7,-2.9,.,
CC1(C)CN(c2ccc(C(=O)c3ccccc3)cc2)C1=O,0.5,-7.0,-4.0,7.8*,-0.6,
Cc1cc(-c2csc(N)n2)c(C)n1CCc1ccccc1,0.5,2.6,-0.7,-5.8,.,
Cc1ccccc1OCC(=O)N(CC(C)C)c1c(N)n(CC(C)C)c(=O)[nH]c1=O,1.0,5.4,-0.3,-3.3,.,
CC(=O)Nc1nnc(SCc2ccc(C(=O)Nc3ccccc3F)cc2)s1,0.7,19.5,47.7*,4.5,.,A3A conf=52.6*;UDG A3A counter=2.7
CCn1nc(C(=O)NCc2nnc3ccccn23)c2ccccc2c1=O,.,-1.4,1.2,-0.8,.,
Cc1ccc(S(=O)(=O)NCC(=O)NC2CC2)cc1,1.0,-11.7,-4.3,10.9*,-0.3,
Cc1ccc(NC(=O)CN(c2ccccc2F)S(C)(=O)=O)cc1,0.9,3.2,51.7*,5.1*,0.5,A3A conf=-2.3
CCc1nc(CN2CCN(Cc3ccc(F)c(F)c3)C(CCO)C2)c(C)[nH]1 (stereo not drawn),1.0,-4.1,-1.2,8.6*,-1.2,
CSc1sc(C(=O)N2CCCCC2)c(-c2cccs2)c1C#N,1.3,-4.3,-1.6,6.9*,-4.1,
Cc1ccccc1OCC(=O)NC1CCCCCCC1,0.5,-7.6,-3.6,6.0*,-6.5,
CCN1CCc2c(sc(N)c2C#N)C1,0.3,15.6,7.1,2.0,.,
N/C(=N/OC(=O)c1cccc([N+](=O)[O-])c1)c1cccc([N+](=O)[O-])c1,-0.5,-3.8,47.3*,2.3,.,A3A conf=6.9;UDG A3A counter=5.3
CCN(CCN(C)C)C(=O)C1CCN(S(=O)(=O)c2c(C)noc2/C=C/c2ccccc2F)CC1,-0.5,-5.1,-3.1,-7.5,.,
